About 79,000 compounds went through this panel and 15% of them were active in at least one assay; those are over-represented in the sample as a whole. Active and inactive are the calls of the source. No stated cut-off is given here; in the data, active means growth inhibition above about 70%; inactive means the rest.
Tests used:
[1] = NCI Yeast Anticancer Drug Screen. Data for the rad52 strain (AID 147);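 further: 0% = growth of vehicle-treated control cultures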; settings: S. cerevisiae rad52 mutant growth inhibition, stronger effect = higher value
Method in brief: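 DNA repair-defective yeast; compound exposure; growth scored against vehicle controls.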

[2] = NCI Yeast Anticancer Drug Screen. Data for the wt1 strain (AID 149);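 further: 0% = growth of vehicle-treated wt1 cultures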; settings: S. cerevisiae wt1 strain (SPY 50644) growth inhibition, stronger effect = higher value
Method in brief: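 wt1 yeast, compound-treated; % growth inhibition vs vehicle control.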

[3] = NCI Yeast Anticancer Drug Screen. Data for the rad50EPP+ strain (AID 151);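 further: 0% = growth of vehicle-treated control cultures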; settings: S. cerevisiae rad50 mutant strain, stronger effect = higher value
Method in brief: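 rad50EPP+ yeast treated with test compounds. Readout: growth vs vehicle control.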

[4] = NCI Yeast Anticancer Drug Screen. Data for the mgt1 strain (AID 153); settings: S. cerevisiae mgt1 mutant growth inhibition, stronger effect = higher value
Method in brief: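 Growth inhibition relative to vehicle controls was scored for the mgt1 yeast strain after compound exposure.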

[5] = NCI Yeast Anticancer Drug Screen. Data for the rad50 strain (AID 155);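 further: 0% = growth of vehicle-only cultures of the same strain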; settings: S. cerevisiae rad50 strain growth inhibition, stronger effect = higher value
Method in brief: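 Genetically altered yeast (DNA repair pathway); compound treatment; growth inhibition vs vehicle ctrl.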

[6] = NCI Yeast Anticancer Drug Screen. Data for the mec2-1 strain (AID 157); settings: S. cerevisiae mec2-1 strain, stronger effect = higher value
Method in brief: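 Growth inhibition is read against vehicle-treated controls after compound exposure of the mec2-1 yeast strain, which is defective in DNA damage repair or cell cycle control.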

[7] = NCI Yeast Anticancer Drug Screen. Data for the sgs1 mgt1 strain (AID 161);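 further: 0% = growth of cultures given vehicle only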; settings: S. cerevisiae sgs1 mgt1 strain, stronger effect = higher value
Method in brief: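 Percent growth inhibition was derived by comparing compound-exposed mutant yeast with vehicle-exposed cultures. The strain carries alterations in DNA damage repair.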

[8] = NCI Yeast Anticancer Drug Screen. Data for the CLN2oe strain (AID 163);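 further: 0% = growth of vehicle-only control cultures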; settings: S. cerevisiae CLN2oe strain, stronger effect = higher value
Method in brief: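 Compound-treated yeast; growth vs vehicle ctrl = % inhibition. Genetically altered strain (cell-cycle control).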

[9] = NCI Yeast Anticancer Drug Screen. Data for the cln2 rad14 strain (AID 165);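 further: 0% = growth equal to vehicle treated cultures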; settings: S. cerevisiae cln2 rad14 strain, stronger effect = higher value
Method in brief: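 Growth inhibition, relative to vehicle-treated controls, is the read-out. The test organism is a yeast strain with defined genetic alterations, cln2 rad14.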

[10] = NCI Yeast Anticancer Drug Screen. Data for the bub3 strain (AID 167); settings: S. cerevisiae bub3 mutant strain, stronger effect = higher value
Method in brief: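 Yeast carrying a defined mutation is treated with each compound, and growth is compared with that of vehicle-exposed cells to give inhibition.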

[11] = NCI Yeast Anticancer Drug Screen. Data for the wt2 strain (AID 169);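 further: 0% = growth of vehicle-treated yeast cultures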; settings: S. cerevisiae wt2 strain growth inhibition, stronger effect = higher value
Method in brief: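 Compound exposure of yeast; growth compared with vehicle controls; inhibition reported.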

[12] = NCI Yeast Anticancer Drug Screen. Data for the mlh1 strain (AID 171);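 further: 0% = growth of vehicle-treated control cultures of the same strain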; settings: S. cerevisiae mlh1 strain growth inhibition, stronger effect = higher value
Method in brief: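 Compounds are applied to a genetically altered yeast strain, and its growth is compared with that of vehicle-treated cultures to give percent inhibition.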

[13] = NCI Yeast Anticancer Drug Screen. Data for the sgs1 strain (AID 173);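 further: 0% = growth of vehicle-only control cultures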; settings: S. cerevisiae sgs1 mutant, stronger effect = higher value
Method in brief: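 Compounds applied to genetically altered yeast; growth compared with vehicle-treated cultures to give % inhibition.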

[14] = NCI Yeast Anticancer Drug Screen. Data for the mlh1 rad18 strain (AID 175); settings: S. cerevisiae mlh1 rad18 strain growth inhibition, stronger effect = higher value
Method in brief: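 Cells of a genetically altered yeast strain, deficient in DNA damage repair, were treated with compound. Their growth was then compared with that of vehicle-treated cultures to give inhibition.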

[15] = NCI Yeast Anticancer Drug Screen. Data for the rad18 strain (AID 177); settings: S. cerevisiae rad18 mutant growth inhibition, stronger effect = higher value
Method in brief: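 Compounds are applied to a repair-deficient yeast strain, and growth is compared with that of vehicle-treated cultures to give percent inhibition.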

[16] = NCI Yeast Anticancer Drug Screen. Data for the rad14 strain (AID 159);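 further: 0% = growth of vehicle-treated control cultures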; settings: S. cerevisiae rad14 strain growth inhibition, stronger effect = higher value
Method in brief: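 Test compounds were applied to a repair-deficient yeast strain. Its growth was then compared with that of cultures given vehicle alone, and inhibition was expressed relative to those controls.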

[17] = at 5.0 µM (retest, dose inferred, filed as 0.5)
[18] = at 50.0 µM (retest, dose inferred, filed as 5.0)

Measured: growth inhibition

Nc1nc(-c2ccccc2)c(-c2ccccc2)[se]1
inactive: [1]; at 1.2 µM 3% | [1]; at 3.7 µM 3% | [1]; at 11.0 µM 0% | [1]; at 33.0 µM 12% | [1]; at 100.0 µM 28% | [2]; at 1.2 µM -2% | [2]; at 3.7 µM -1% | [2]; at 11.0 µM -1% | [2]; at 33.0 µM -2% | [2]; at 100.0 µM 3% | [3]; at 1.2 µM -1% | [3]; at 3.7 µM 7% | [3]; at 11.0 µM 9% | [3]; at 33.0 µM 18% | [3]; at 100.0 µM 25% | [4]; at 1.2 µM -3% | [4]; at 3.7 µM 1% | [4]; at 11.0 µM 0% | [4]; at 33.0 µM 2% | [4]; at 100.0 µM 12% | [5]; at 1.2 µM 7% | [5]; at 3.7 µM 4% | [5]; [17] 7% | [5]; at 11.0 µM 5% | [5]; at 33.0 µM 16% | [5]; [18] 10% | [5]; at 50.0 µM 51.1% | [5]; at 100.0 µM 32% | [6]; at 1.2 µM -1% | [6]; at 3.7 µM 1% | [6]; [17] 11% | [6]; at 11.0 µM 0% | [6]; at 33.0 µM 3% | [6]; [18] 10% | [6]; at 50.0 µM 22.9% | [6]; at 100.0 µM 7% | [7]; [17] 10% | [7]; [18] 23% | [8]; at 1.2 µM 3% | [8]; at 3.7 µM -1% | [8]; at 11.0 µM 3% | [8]; at 33.0 µM 8% | [8]; at 100.0 µM 15% | [9]; [17] 11% | [9]; [18] 2% | [9]; at 50.0 µM -11.8% | [10]; at 1.2 µM -2% | [10]; at 3.7 µM -2% | [10]; [17] 3% | [10]; at 11.0 µM -3% | [10]; at 33.0 µM 3% | [10]; [18] 1% | [10]; at 50.0 µM 41.3% | [10]; at 100.0 µM 5% | [11]; at 1.2 µM -10% | [11]; at 3.7 µM -9% | [11]; at 11.0 µM -14% | [11]; at 33.0 µM -9% | [11]; at 100.0 µM -10% | [12]; at 1.2 µM 0% | [12]; at 3.7 µM 2% | [12]; at 11.0 µM 0% | [12]; at 33.0 µM 6% | [12]; at 100.0 µM 17% | [13]; at 1.2 µM -18% | [13]; at 3.7 µM 7% | [13]; at 11.0 µM 11% | [13]; at 33.0 µM 6% | [13]; at 100.0 µM 32% | [14]; [17] 6% | [14]; [18] 10% | [14]; at 50.0 µM 62.5% | [15]; at 1.2 µM 5% | [15]; at 3.7 µM 8% | [15]; at 11.0 µM 6% | [15]; at 33.0 µM 15% | [15]; at 100.0 µM 51%
active: [7]; at 50.0 µM 86.2%

CC1CCCN(CCc2ccccc2)CC1 (stereo unspecified)
active: [7]; [18] 76% | [10]; [18] 83% | [14]; [18] 78%
inactive: [1]; at 1.2 µM 1% | [1]; at 3.7 µM 4% | [1]; at 11.0 µM 11% | [1]; at 33.0 µM 16% | [1]; at 100.0 µM 26% | [2]; at 1.2 µM 2% | [2]; at 3.7 µM 8% | [2]; at 11.0 µM 8% | [2]; at 33.0 µM 7% | [2]; at 100.0 µM 5% | [3]; at 1.2 µM 2% | [3]; at 3.7 µM 3% | [3]; at 11.0 µM 4% | [3]; at 33.0 µM 4% | [3]; at 100.0 µM 5% | [5]; at 1.2 µM 1% | [5]; at 3.7 µM 6% | [5]; [17] -8% | [5]; at 11.0 µM 10% | [5]; at 33.0 µM 13% | [5]; [18] 66% | [5]; at 50.0 µM 17.4% | [5]; at 100.0 µM 14% | [6]; at 1.2 µM 0% | [6]; at 3.7 µM 8% | [6]; [17] -13% | [6]; at 11.0 µM 12% | [6]; at 33.0 µM 15% | [6]; [18] 11% | [6]; at 50.0 µM 20.9% | [6]; at 100.0 µM 22% | [16]; at 1.2 µM 2% | [16]; at 3.7 µM 14% | [16]; at 11.0 µM 29% | [16]; at 33.0 µM 33% | [16]; at 100.0 µM 31% | [7]; [17] 13% | [7]; at 50.0 µM 28.8% | [8]; at 1.2 µM -5% | [8]; at 3.7 µM -8% | [8]; at 11.0 µM 18% | [8]; at 33.0 µM 30% | [8]; at 100.0 µM 43% | [9]; [17] 5% | [9]; [18] 37% | [9]; at 50.0 µM 58.6% | [10]; at 1.2 µM -3% | [10]; at 3.7 µM 0% | [10]; [17] 2% | [10]; at 11.0 µM 9% | [10]; at 33.0 µM 21% | [10]; at 50.0 µM 46.6% | [10]; at 100.0 µM 25% | [11]; at 1.2 µM 2% | [11]; at 3.7 µM 4% | [11]; at 11.0 µM 6% | [11]; at 33.0 µM 8% | [11]; at 100.0 µM 10% | [12]; at 1.2 µM 1% | [12]; at 3.7 µM 4% | [12]; at 11.0 µM 10% | [12]; at 33.0 µM 15% | [12]; at 100.0 µM 14% | [13]; at 1.2 µM 0% | [13]; at 3.7 µM 7% | [13]; at 11.0 µM 16% | [13]; at 33.0 µM 23% | [13]; at 100.0 µM 21% | [14]; [17] 19% | [14]; at 50.0 µM 34.9% | [15]; at 1.2 µM 3% | [15]; at 3.7 µM 7% | [15]; at 11.0 µM 15% | [15]; at 33.0 µM 12% | [15]; at 100.0 µM 16%

Source: PubChem BioAssay (NCI)
